In publication PMC7862700, “An all-to-all approach to the identification of sequence-specific readers for epigenetic DNA modifications on cytosine”:

Key:
Assay in all cases: DAPPL (digital affinity profiling via proximity ligation, sequencing); 10 mM Tris-HCl pH 7.5, 50 mM NaCl, 1 mM DTT, 4% glycerol, room temperature, 30 min; GST-TFs on glutathione beads, 16-mer random dsDNA library, 0.1% formaldehyde crosslink after washing; high values mean tight binding
FLI1 = target: T1, FLI1 (Homo sapiens, UniProt Q01543 1-452); conditions: protein: recombinant; tags: N-terminal GST; dsDNA, one strand shown
T1 sequence: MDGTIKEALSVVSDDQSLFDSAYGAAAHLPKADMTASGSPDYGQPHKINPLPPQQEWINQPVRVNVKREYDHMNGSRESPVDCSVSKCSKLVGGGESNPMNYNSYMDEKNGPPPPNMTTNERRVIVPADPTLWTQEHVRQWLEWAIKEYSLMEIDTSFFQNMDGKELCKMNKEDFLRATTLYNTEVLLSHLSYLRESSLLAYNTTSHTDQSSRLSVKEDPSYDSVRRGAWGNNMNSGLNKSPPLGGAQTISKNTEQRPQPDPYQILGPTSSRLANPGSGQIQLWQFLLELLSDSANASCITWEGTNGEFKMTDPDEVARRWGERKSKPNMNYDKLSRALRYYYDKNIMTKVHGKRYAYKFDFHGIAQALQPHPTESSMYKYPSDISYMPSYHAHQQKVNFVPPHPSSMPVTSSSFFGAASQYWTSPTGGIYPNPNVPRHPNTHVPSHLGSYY
How it was run: (§1)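 After expression in yeast as GST fusions, human transcription factors were bound to glutathione beads, DNA-barcoded and mixed with a tag-only sample. The pools were incubated with 200 nmole of a 16-mer random double-stranded DNA library in Tris/NaCl/DTT/glycerol buffer (30 min, room temperature), washed and crosslinked with 0.1% formaldehyde. Proximity ligation with BsaI/T4 ligase ran for 1 h at 37 °C, before PCR amplification and sequencing on an Illumina NextSeq500. Binding signal is a hexamer's read frequency for a factor divided by its frequency for the tag-only sample.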

ELK1 = target: T2, ELK1 (Homo sapiens, UniProt P19419 1-428); conditions: protein: recombinant; tags: N-terminal GST; dsDNA, one strand shown
T2 sequence: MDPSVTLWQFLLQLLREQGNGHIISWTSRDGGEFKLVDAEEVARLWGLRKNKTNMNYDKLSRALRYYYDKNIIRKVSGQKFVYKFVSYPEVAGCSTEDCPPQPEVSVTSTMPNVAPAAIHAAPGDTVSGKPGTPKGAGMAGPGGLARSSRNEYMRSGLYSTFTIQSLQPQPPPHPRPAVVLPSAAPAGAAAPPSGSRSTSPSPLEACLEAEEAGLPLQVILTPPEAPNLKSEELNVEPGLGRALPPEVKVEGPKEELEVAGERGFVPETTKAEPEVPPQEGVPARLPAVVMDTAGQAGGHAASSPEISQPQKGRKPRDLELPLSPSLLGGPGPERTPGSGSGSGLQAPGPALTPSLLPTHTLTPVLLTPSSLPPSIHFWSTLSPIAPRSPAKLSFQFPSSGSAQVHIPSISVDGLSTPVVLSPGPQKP
How it was run: as §1

GABPA = target: T3, GABPA (Homo sapiens, UniProt Q06546 1-454); conditions: protein: recombinant; tags: N-terminal GST; dsDNA, one strand shown
T3 sequence: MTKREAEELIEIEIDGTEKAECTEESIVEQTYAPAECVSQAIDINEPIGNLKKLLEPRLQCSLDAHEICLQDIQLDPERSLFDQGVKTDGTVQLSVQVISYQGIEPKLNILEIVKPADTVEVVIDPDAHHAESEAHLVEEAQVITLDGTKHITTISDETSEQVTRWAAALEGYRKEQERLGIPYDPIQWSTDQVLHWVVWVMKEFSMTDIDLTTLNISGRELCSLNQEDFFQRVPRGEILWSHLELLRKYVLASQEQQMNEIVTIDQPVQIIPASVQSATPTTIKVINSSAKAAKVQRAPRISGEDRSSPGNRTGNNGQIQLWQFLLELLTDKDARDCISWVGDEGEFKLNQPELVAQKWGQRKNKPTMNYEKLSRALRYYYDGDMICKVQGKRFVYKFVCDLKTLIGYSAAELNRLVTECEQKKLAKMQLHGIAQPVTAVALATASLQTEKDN
How it was run: as §1

ERG = target: T4, ERG (Homo sapiens, UniProt P11308 1-479); conditions: protein: recombinant; tags: N-terminal GST; dsDNA, one strand shown
T4 sequence: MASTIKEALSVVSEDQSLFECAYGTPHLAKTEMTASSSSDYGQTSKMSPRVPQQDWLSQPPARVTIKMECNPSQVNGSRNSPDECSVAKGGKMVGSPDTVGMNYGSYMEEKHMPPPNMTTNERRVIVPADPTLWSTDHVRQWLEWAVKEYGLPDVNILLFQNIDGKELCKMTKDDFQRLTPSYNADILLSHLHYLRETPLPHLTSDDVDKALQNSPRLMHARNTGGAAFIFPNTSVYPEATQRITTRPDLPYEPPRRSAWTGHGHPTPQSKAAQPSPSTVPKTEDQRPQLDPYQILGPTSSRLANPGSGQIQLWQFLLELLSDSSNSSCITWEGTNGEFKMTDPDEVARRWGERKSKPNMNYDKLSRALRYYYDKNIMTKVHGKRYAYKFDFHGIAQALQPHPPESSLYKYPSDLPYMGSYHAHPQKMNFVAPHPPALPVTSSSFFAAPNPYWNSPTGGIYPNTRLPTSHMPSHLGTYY
How it was run: as §1

ELF1 = ELF1 (Homo sapiens, UniProt P32519 1-619); conditions: protein: recombinant; tags: N-terminal GST; dsDNA, one strand shown
How it was run: as §1

SPI1 = SPI1 (Homo sapiens, UniProt P17947 1-270); conditions: protein: recombinant; tags: N-terminal GST; dsDNA, one strand shown
How it was run: as §1

SPIB = SPIB (Homo sapiens, UniProt Q01892 1-262); conditions: protein: recombinant; tags: N-terminal GST; dsDNA, one strand shown
How it was run: as §1

ELK3 = target: T5, ELK3 (Homo sapiens, UniProt P41970 1-407); conditions: protein: recombinant; tags: N-terminal GST; dsDNA, one strand shown
T5 sequence: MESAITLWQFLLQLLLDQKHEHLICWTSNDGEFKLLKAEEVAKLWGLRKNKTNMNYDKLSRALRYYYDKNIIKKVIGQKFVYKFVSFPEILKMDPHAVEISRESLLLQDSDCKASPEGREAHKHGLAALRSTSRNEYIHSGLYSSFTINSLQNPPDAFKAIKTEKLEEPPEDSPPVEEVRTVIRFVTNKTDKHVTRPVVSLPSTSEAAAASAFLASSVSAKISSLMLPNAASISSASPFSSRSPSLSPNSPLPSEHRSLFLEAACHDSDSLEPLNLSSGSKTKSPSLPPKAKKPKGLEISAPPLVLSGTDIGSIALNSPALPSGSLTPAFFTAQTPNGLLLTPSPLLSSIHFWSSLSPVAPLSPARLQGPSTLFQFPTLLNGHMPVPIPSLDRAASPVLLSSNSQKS
How it was run: as §1

FEV = target: T6, FEV (Homo sapiens, UniProt Q99581 1-238); conditions: protein: recombinant; tags: N-terminal GST; dsDNA, one strand shown
T6 sequence: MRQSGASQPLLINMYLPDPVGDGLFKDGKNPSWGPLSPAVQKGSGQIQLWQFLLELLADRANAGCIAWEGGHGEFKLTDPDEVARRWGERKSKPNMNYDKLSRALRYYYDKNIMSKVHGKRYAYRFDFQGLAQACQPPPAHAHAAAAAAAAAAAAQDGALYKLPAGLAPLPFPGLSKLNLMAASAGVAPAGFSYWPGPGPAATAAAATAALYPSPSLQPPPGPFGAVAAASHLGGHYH
How it was run: as §1

ETV5 = ETV5 (Homo sapiens, UniProt P41161 1-510); conditions: protein: recombinant; tags: N-terminal GST; dsDNA, one strand shown
How it was run: as §1

HSF1 = HSF1 (Homo sapiens, UniProt Q00613 1-529); conditions: protein: recombinant; tags: N-terminal GST; chain copies: 3; dsDNA, one strand shown
How it was run: as §1

SPIC = target: T7, SPIC (Homo sapiens, UniProt Q8N5J4 1-248); conditions: protein: recombinant; tags: N-terminal GST; dsDNA, one strand shown
T7 sequence: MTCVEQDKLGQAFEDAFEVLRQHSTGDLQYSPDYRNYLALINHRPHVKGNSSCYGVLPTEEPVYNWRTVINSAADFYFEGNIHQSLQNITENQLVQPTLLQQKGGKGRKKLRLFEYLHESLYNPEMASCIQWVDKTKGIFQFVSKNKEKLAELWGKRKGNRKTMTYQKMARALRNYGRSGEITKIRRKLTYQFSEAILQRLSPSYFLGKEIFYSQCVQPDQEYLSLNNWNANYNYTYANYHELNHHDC
How it was run: as §1

ELF4 = ELF4 (Homo sapiens, UniProt Q99607 1-663); conditions: protein: recombinant; tags: N-terminal GST; dsDNA, one strand shown
How it was run: as §1

ELK4 = target: T8, ELK4 (Homo sapiens, UniProt P28324-2 1-405); conditions: protein: recombinant; tags: N-terminal GST; dsDNA, one strand shown
T8 sequence: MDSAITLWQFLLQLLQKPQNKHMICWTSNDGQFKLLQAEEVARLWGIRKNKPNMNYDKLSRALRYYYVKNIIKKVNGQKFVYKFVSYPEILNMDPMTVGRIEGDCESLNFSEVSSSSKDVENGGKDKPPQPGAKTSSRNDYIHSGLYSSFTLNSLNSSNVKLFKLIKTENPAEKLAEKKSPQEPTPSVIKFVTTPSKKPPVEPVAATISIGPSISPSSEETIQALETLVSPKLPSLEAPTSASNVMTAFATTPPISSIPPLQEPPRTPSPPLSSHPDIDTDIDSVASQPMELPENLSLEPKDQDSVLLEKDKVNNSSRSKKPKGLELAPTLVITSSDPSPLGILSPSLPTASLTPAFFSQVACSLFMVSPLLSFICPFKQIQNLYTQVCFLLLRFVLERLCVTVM
How it was run: as §1

ETV2 = target: T9, ETV2 (Homo sapiens, UniProt O00321 1-342); conditions: protein: recombinant; tags: N-terminal GST; dsDNA, one strand shown
T9 sequence: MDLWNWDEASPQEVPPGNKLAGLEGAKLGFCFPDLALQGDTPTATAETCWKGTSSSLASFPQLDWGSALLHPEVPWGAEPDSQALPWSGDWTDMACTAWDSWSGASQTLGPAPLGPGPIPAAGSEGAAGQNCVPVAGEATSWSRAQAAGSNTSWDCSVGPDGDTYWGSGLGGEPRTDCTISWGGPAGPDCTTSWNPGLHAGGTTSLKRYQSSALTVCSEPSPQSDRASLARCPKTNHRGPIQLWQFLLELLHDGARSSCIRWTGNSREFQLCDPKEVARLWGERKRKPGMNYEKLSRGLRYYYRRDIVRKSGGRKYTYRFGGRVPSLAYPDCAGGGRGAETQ
How it was run: as §1

ELF3 = target: T10, ELF3 (Homo sapiens, UniProt P78545 1-371); conditions: protein: recombinant; tags: N-terminal GST; dsDNA, one strand shown
T10 sequence: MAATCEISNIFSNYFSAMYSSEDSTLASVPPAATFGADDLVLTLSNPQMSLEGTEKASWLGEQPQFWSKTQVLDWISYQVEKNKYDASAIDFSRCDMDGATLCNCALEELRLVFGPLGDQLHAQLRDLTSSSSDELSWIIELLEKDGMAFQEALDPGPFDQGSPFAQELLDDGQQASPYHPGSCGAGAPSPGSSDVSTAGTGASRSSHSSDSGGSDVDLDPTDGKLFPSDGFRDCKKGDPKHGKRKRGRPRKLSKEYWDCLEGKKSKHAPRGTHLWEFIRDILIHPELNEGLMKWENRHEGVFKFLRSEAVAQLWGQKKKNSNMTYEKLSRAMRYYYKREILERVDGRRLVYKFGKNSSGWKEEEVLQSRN
How it was run: as §1

ETV1 = ETV1 (Homo sapiens, UniProt P50549 1-477); conditions: protein: recombinant; tags: N-terminal GST; dsDNA, one strand shown
How it was run: as §1

ETV1, sequence (P50549 whole entry): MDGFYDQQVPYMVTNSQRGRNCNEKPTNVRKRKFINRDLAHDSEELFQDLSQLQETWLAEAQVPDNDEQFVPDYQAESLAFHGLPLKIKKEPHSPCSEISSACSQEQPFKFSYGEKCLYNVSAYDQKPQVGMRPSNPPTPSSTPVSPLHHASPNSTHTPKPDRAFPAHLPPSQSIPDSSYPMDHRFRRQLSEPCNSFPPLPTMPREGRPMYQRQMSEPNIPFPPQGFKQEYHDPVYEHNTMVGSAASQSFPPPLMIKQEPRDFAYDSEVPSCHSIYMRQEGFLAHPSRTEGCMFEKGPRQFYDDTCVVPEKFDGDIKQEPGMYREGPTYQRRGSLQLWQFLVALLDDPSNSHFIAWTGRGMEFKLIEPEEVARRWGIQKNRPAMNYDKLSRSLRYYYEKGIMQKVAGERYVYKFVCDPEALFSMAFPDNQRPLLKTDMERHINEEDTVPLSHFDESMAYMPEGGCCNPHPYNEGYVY
ETV5, sequence (P41161 whole entry): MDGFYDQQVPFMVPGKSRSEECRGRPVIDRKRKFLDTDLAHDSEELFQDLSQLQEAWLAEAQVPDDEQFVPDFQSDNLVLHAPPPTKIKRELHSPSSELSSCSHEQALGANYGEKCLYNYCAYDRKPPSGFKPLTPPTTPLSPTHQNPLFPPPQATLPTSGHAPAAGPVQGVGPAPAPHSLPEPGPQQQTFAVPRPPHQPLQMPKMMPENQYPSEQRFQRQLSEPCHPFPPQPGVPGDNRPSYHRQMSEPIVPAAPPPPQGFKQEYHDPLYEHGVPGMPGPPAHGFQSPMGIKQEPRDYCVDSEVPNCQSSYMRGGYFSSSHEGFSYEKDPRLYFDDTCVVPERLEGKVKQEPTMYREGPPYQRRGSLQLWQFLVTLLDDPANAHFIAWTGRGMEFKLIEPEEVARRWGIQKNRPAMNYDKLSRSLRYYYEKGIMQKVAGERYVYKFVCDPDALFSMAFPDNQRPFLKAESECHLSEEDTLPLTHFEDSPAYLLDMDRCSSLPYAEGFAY
SPIB, sequence (Q01892 whole entry): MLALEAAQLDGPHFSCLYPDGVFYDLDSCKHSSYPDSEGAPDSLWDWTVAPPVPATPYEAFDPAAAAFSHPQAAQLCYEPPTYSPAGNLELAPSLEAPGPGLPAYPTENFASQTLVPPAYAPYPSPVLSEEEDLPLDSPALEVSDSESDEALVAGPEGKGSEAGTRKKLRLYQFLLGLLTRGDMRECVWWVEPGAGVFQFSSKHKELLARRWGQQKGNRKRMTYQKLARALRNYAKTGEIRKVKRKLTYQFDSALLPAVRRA
HSF1, sequence (Q00613 whole entry): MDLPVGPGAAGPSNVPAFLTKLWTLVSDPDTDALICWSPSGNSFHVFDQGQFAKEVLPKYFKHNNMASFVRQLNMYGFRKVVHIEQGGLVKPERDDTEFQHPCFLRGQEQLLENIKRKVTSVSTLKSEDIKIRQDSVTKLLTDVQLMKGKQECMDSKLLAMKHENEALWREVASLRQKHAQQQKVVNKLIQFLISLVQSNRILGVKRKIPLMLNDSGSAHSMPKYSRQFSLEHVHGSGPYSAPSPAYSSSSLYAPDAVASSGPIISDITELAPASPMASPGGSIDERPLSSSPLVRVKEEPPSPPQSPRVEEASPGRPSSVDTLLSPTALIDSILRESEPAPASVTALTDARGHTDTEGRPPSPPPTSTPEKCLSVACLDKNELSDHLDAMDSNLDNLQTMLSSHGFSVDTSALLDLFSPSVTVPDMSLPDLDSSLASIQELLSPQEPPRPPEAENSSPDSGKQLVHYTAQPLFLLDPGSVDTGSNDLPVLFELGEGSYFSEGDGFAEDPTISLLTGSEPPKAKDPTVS
ELF1, sequence (P32519 whole entry): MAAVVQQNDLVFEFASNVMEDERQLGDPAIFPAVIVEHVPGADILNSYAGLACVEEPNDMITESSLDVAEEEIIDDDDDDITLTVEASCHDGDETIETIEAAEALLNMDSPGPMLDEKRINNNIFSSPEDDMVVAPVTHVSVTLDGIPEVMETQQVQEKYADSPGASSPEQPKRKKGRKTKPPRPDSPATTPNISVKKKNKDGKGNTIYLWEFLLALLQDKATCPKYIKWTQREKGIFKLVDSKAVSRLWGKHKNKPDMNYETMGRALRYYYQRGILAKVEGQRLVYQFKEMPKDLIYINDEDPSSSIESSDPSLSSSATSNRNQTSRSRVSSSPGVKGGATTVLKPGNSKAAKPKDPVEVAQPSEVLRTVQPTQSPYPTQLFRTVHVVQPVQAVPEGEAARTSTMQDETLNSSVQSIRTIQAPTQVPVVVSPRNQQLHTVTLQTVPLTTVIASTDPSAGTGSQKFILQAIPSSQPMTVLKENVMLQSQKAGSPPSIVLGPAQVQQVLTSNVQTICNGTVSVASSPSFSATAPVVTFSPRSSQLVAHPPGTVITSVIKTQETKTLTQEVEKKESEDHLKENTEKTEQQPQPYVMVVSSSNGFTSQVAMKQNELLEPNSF
ELF4, sequence (Q99607 whole entry): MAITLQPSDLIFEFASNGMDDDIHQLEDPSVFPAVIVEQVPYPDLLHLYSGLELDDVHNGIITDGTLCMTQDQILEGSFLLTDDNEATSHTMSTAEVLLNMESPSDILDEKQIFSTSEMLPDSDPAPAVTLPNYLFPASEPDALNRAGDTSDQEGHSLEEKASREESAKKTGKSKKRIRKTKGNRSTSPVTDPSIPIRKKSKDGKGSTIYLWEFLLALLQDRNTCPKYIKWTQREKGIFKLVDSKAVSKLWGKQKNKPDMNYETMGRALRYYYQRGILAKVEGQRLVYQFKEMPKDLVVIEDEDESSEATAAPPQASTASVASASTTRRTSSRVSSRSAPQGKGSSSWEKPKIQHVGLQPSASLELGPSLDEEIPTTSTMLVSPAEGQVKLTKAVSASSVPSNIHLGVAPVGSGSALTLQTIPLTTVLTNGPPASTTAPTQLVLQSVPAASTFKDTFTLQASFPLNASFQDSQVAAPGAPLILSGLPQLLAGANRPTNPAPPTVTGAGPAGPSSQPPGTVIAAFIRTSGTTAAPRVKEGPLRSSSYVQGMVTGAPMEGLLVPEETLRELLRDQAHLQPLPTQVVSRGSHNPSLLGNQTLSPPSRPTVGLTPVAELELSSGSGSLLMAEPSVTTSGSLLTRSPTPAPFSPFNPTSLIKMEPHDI

## ACACGA
FLI1
  binding signal: 1.08 fold enrichment (6-mer frequency, TF over GST control)
ELK1
  binding signal: 1.1 fold enrichment (6-mer frequency, TF over GST control)
GABPA
  binding signal: 1.11 fold enrichment (6-mer frequency, TF over GST control)
ERG
  binding signal: 1.02 fold enrichment (6-mer frequency, TF over GST control)
ELF1
  binding signal: 1.1 fold enrichment (6-mer frequency, TF over GST control)
SPI1
  binding signal: 1.07 fold enrichment (6-mer frequency, TF over GST control)
SPIB
  binding signal: 1.04 fold enrichment (6-mer frequency, TF over GST control)
ELK3
  binding signal: 1.1 fold enrichment (6-mer frequency, TF over GST control)
FEV
  binding signal: 1.1 fold enrichment (6-mer frequency, TF over GST control)
ETV5
  binding signal: 1.15 fold enrichment (6-mer frequency, TF over GST control)
HSF1
  binding signal: 1.02 fold enrichment (6-mer frequency, TF over GST control)
SPIC
  binding signal: 1.11 fold enrichment (6-mer frequency, TF over GST control)
ELF4
  binding signal: 1.2 fold enrichment (6-mer frequency, TF over GST control)
ELK4
  binding signal: 1.16 fold enrichment (6-mer frequency, TF over GST control)
ETV2
  binding signal: 1.08 fold enrichment (6-mer frequency, TF over GST control)
ELF3
  binding signal: 1.01 fold enrichment (6-mer frequency, TF over GST control)
ETV1
  binding signal: 1.1 fold enrichment (6-mer frequency, TF over GST control)
